# According to the OligoGym collection:
# Target: ALOX12B
# Test: pooled miR-30 sensor sort-seq; sequence = guide strand
# Settings: shRNA
# Further: reference of the scale not given here.
row,Sequence,sensor-assay potency score (higher = more potent)
1,TAGCCATTCCACTCAGGCCGGT,-1.01
2,TTGCAGTCCAACAGGCCGCGGA,-0.697
3,ATAATAGGTGATGATCTCCGTC,-0.228
4,TACTTCTCCAGTGCATTCCACA,-0.953
5,TAGAAGTCCTGCTTGGCTCTGA,0.53
6,TTGATCTGGACGGTGTATCGGG,-0.0019
7,TCTGATCTCCTCTTTTCTGTGC,0.286
8,TCATTGAGGAGAACGGCCCGGC,0.146

# Target: ALPK1
# Test: as above
# Settings: shRNA
row,Sequence,sensor-assay potency score (higher = more potent)
1,TAACTTCTTGAGACAGAGCTTC,-0.293
2,TTCACTAATTTCTTCTCCCTGC,-0.272
3,TTGTTCATAGAGTCTCTTGTTA,0.0334
4,TTCATTACATTCCACATGCTGG,-0.496
5,AAATCGACCACAACATCTCTAT,-0.634
6,TCTGTTTTCACCACTTTCGTGT,0.311
7,TTGAACTTGTAAATGTTCCTTC,0.693
8,TTGATGAAGATGATGAACCCAA,0.0893
9,TTGCAGAGGAACTAAACCCTGA,-0.0397
10,TATACAGACCGACTGCACCAGG,-1.24
11,TAAATCGACCACAACATCTCTA,0.166
